Among the data in PubChem BioAssay (NCI) are growth values, retold here.

The panel holds about 83,000 compounds, 20% with a hit somewhere; the sample as a whole holds those more often.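 Testing used 96-well plates and a 48-hour single-concentration exposure. Example: -40 means 40% of the starting cells died.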 The source made the active and inactive calls.

The subject of this test is A549/ATCC NSCLC. The experiment in a line: NCI-60 one-dose screen, 48 h (100 = growth as untreated, 0 = no growth, -100 = all killed). Particulars: 10 µM unless noted. The method, then: Growth inhibition of the A549/ATCC human Non-Small Cell Lung tumor cell line is measured as a screen for anti-cancer activity. Cells are grown in 96 well plates and exposed to the test compound for 48 hours. Compounds are tested at a single concentration, which is 10^-5 M for most compounds. The reported endpoint is percent growth (GI% or GIPRCNT), where numbers from 0 - 100% represent growth inhibition, and numbers from -100% - 0 represent cell death. For example, a value of 40 represents 60% growth inhibition. A value of 0 means no net growth occurred over the course of the experiment. A value of -40 indicates 40% of cells at the beginning of the experiment died by the end of the experiment. A value of -100 means all cells are dead at the end of the experiment.
NCI-60 Human Tumor Cell Lines Screen was performed using the standard one-dose NCI protocol, which is described in more detail at https://dtp.cancer.gov/discovery_development/nci-60/default.htm.
Compounds with GIPRCNT values below 10 were considered active. Activity score was based on GIPRCNT using the following formula: […]
Score is 0 for GIPRCNT values of 100 or above, 50 for GIPRCNT values of 0, and 100 for GIPRCNT values of -100.
Take `COc1ccc2c(c1)c(-c1nonc1-c1cn(C)c3ccc(OC)cc13)cn2C`: the growth was 39.2% (inactive).
Under `COP(=O)(OC)c1nnn(-c2cccc([N+](=O)[O-])c2)c1C` stands 111% (inactive); under `C[N+](C)(C/C=C/c1ccccc1)Cc1ccccc1`, 94.4% (inactive); under `Clc1ccc(-c2cn3ccsc3n2)c(Cl)c1Cl`, 97.5% (inactive).
Under `COc1cccc(/C=C/C(=O)c2cc3c(N)c(C(=O)Nc4ccccc4C)sc3nc2C)c1` stands 62.9% (inactive); under `Cc1ccc(C)c(-n2c(-c3ccc(Br)cc3)csc2=NC(=O)c2ccccc2F)c1`, 71.4% (inactive); under `COC(=O)C1=C(C)NC(C)=C(C(=O)OCC(C)C)C1c1ccccc1[N+](=O)[O-]` (stereo not given), 65.4% (inactive).
Under `CC1O[C@@H]2C[C@@](O)([C@H]1O)n1c3ccccc3c3c4c(c5c6ccccc6n2c5c31)C(=O)NC4=O` (stereo not given in full) stands 32.3% (inactive); under `COc1cc2c3c(c1O)-c1ccccc1[C@@H]1OC(=O)N(CC2)[C@H]31`, 97% (inactive); under `N=c1c2c(=N)n3c(nc2nc2n1-c1ccccc1Sc1ccccc1-2)sc1cc(Cl)ccc13`, 14% (inactive).
For `CCOC(=O)c1c(-c2ccc(Cl)cc2)c(C#N)c2c(C#N)c(N)nn2c1N`, the growth is 51.3% (inactive).
With `CCCCCCCC/C=C\CCCCCCCCOc1ccc(CC(=O)NCC[N+](C)(C)C)cc1` the figure was 74.1% (inactive); with `Cc1cc(N2CCCCC2)nc(N2CCN(CC(=O)Nc3ccc4c(ccn4Cc4ccccc4)c3)CC2)n1`, 49.2% (inactive); with `COc1ccc2nc3cc(Cl)ccc3c(NCCN)c2c1`, -84.5% (active).
With `Cc1[nH]c(/C=C/C(=O)c2ccc(C(F)(F)F)c(F)c2)c(C)c1C(=O)NCC(C)C` the figure was 95.4% (inactive); with `CCOC(=O)c1c(NC(=O)c2ccc(C(C)(C)C)cc2)sc2cc(O)ccc12`, 91.9% (inactive); with `CCNC(=O)Oc1ccc(/C(=C(/C)Cc2ccc(OC)cc2)c2ccc(OCCN3CCCC3)cc2)cc1`, 66.4% (inactive).
With `COc1ccc(C2C(C#N)=C(N)Oc3c2sc2c(Br)cccc32)cc1` (stereo not given) the figure was 35.5% (inactive); with `C#CC#CC#CC#CC#CC#CC#CC#CCC1OCC(COC(=O)O[C@@H](C(=O)O[C@H]2C[C@@]3(O)[C@@H](OC(=O)c4ccccc4)[C@@H]4[C@]5(OC(C)=O)CO[C@@H]5C[C@H](O)[C@@]4(C)C(=O)[C@H](OC(C)=O)C(=C2C)C3(C)C)[C@@H](NC(=O)c2ccccc2)c2ccccc2)O1` (stereo not given in full), 18.7% (inactive).
Turning to `CCNc1nc(-c2ccc(F)cc2)c(C#N)c(=O)n1C`, the growth was 58.9% (inactive).
Take `O=C1CCCc2nc3sc4c(=O)n(-c5ccccc5Cl)nnc4c3cc21`: the growth is 80% (inactive).
For `COc1ccc(NC(=O)c2sc3nc(C)c(C(O)c4ccccc4)cc3c2N)cc1` (stereo not given), the growth was 24.9% (inactive).
Under `CCCCCCCCCCCCCCCCOC(=O)c1c(C)[nH]c(/C=C2\N=C(c3ccc[nH]3)C=C2OC)c1C` stands 11% (inactive).
With `COC(=O)c1c2c(c(C)[n+]([O-])c1C)C(=O)C=CC2=O` the figure was 15.8% (inactive); with `Oc1c(CN2CCCC2)cc(COCc2ccccc2)c2cccnc12`, 8.85% (active); with `CCOC(=O)C/C(=N\Nc1cc(=O)[nH]c2ccc(Cl)cc12)C(=O)OCC`, 100% (inactive).
Under `S=c1[nH]c2cc(Cl)ccc2o1` stands 118% (inactive).
On to `O=C1c2cc3c(cc2-c2c1c1ccc(Cl)cc1c(=O)n2C[C@H](O)CO)OCO3`, for which the growth was -18.6% (active).
Take `CCCCCSB(SCCCCC)c1ccccc1`: the growth was 92.4% (inactive).
Under `C=C1C(=O)O[C@H]2[C@H]1CC/C(COC(=O)c1cc3cc(F)ccc3[nH]1)=C\CC[C@@]1(C)O[C@@H]21` stands -61.9% (active); under `COc1cccc(OC)c1Oc1c(-c2nc3ccccc3s2)c(C)nn1-c1ccccc1`, 67.4% (inactive); under `COc1ccc2cc(-c3cnc4nonc4n3)ccc2c1`, 36% (inactive).
With `C=CC1(C)C(O[Si](C)(C)C(C)(C)C)CC2C3OC(=O)NC31c1cccc3c1[C@H](C(=O)N3C)C2(C)C` (stereo not given in full) the figure was 41.7% (inactive); with `COc1cc2nc(Nc3cccc(F)c3)nc(Nc3cc(C)[nH]n3)c2cc1OC`, -55% [20 µM] (active).
With `Nc1c(C(=O)Nc2ccccn2)sc2nc3c(cc12)C(O)CCC3` (stereo not given) the figure was 36.4% (inactive); with `COc1cc(Nc2ncccc2NC(=O)c2cn(Cc3cccc(Oc4ccccc4)c3)nn2)cc(OC)c1`, 86% (inactive).
For `C=CCn1c(SCC(=O)Nc2ccc(C(=O)/C=C/c3cc(OC)c(OC)c(OC)c3)cc2)nnc1-c1cc(-c2ccc(OC)cc2)nc2ccccc12`, the growth was 98.1% (inactive).
With `Cn1cc(/C=C2/C(=O)Nc3ccccc32)c2ccccc21` the figure was 86.2% (inactive); with `COc1ccc(-c2nnc(SCC(=O)Nc3ccc(/C(C)=N\O)cc3)n2-c2ccccc2)cc1OC`, 70.7% (inactive); with `CCCCCCCCNc1cc2c3c(c1)CCCN3CCC2`, 76.4% (inactive).
